Test [1] deals with guinea pig Dopamine Transporter (DAT), gene 100714898. The test is described as follows: NVS_TR_gDAT: NovaScreen (NVS) Transporter Assay for guinea pig Dopamine Transporter (DAT) (AID 2283369).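 Further: active compounds lower bound radioligand signal relative to DMSO.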 In a few lines: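 Guinea pig striatal membranes, cell-free radioligand binding with filter-based scintillation counting, read 2 h after dosing. Loss of signal versus DMSO baseline; single-concentration primary (25 uM) then concentration-response up to 50 uM.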

In test [2] the target is human Dopamine Transporter (DAT), SLC6A3 (gene 6531) (UniProt Q01959). The test is described as follows: NVS_TR_hDAT: NovaScreen (NVS) Transporter Assay for human Dopamine Transporter (DAT) (AID 2283374).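 Further: activity means loss of bound radioligand signal relative to DMSO.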 The gist of the method:
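Cell-free radioligand binding to extracted human DAT protein, read 1 h after dosing by filter-based scintillation counting. Loss of specific binding scored against DMSO baseline; primary screen in duplicate at 25 uM, actives then run in concentration series.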

For test [3], the target named is rat Serotonin Transporter (SERT), Slc6a4 (gene 25553) (UniProt P31652). Description: NVS_TR_rSERT: NovaScreen (NVS) Transporter Assay for rat Serotonin Transporter (SERT) (AID 2283375). The gist of the method: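 Rat forebrain membranes; radioligand displacement at SERT read by filter-based scintillation counting, 1 h after dosing. Screened in duplicate at 25 uM, actives then run in concentration series; loss of signal versus DMSO baseline.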

Test [4] concerns the target human Norepinephrine Transporter (NET), SLC6A2 (gene 6530) (UniProt P23975). Description: NVS_TR_hNET: NovaScreen (NVS) Transporter Assay for human Norepinephrine Transporter (NET) (AID 2283377).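 Further: cell-free membrane protein extracted from CHO cells expressing human NET.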 The gist of the method: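 Radioligand binding to human NET in cell-free CHO-derived protein preparations, read by filter-based scintillation counting 1 hour after dosing. Loss of signal versus DMSO baseline indicated displacement; primary screening in duplicate at 25 uM, actives then titrated.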

Test [5] concerns the target Peroxisome proliferator-activated receptor gamma (Homo sapiens) (UniProt P37231). The test is described as follows: NVS_NR_hPPARg: NovaScreen (NVS) Nuclear Receptor Binding Assay for human Peroxisome Proliferator-activated Receptor gamma (PPARg) (AID 2283370). In a few lines:
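Cell-free fluorescence polarization binding to human PPARg protein, read 2 h after dosing. Primary screen in duplicate at 25 uM, actives followed in concentration series; loss of signal relative to DMSO scored.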

Test [6] deals with Estrogen receptor beta (Homo sapiens) (UniProt Q92731). The test is described as follows: OT_ER_ERbERb_1440: Odyssey Thera (OT) 24-hour HEK293T Protein-Complementation Assay for Estrogen Receptor-beta/-beta Homodimer (AID 2283380).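 Further: fluorescence gain from ER beta LBD homodimer complementation read by laser scanning cytometry; scored as signal increase over DMSO baseline for both agonists and antagonists.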 In a few lines: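 HEK293T cells stably expressing human ER-beta LBD (aa 310-547) PCA homodimer pair, dosed 24 h; formaldehyde-fixed, Draq5-stained. Readout: increase in nuclear (agonist) or nuclear plus cytoplasmic (antagonist) fluorescence intensity versus DMSO, gain-of-signal fitting.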

For test [7], the target named is Estrogen receptor (Homo sapiens) (UniProt P03372). The test is described as follows: OT_ERa_GFPERaERE_0120: Odyssey Thera (OT) 2-hour HeLa Transcription Induction Assay for Estrogen Receptor (AID 2283382). The gist of the method:
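HeLa cells were dosed with test chemical and read 2 hours later for GFP-ERα/ERE-linked fluorescent protein induction by fluorescence microscopy. Gain-of-signal was fitted relative to DMSO baseline, quantified by high content image analysis.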

For test [8] the target is unchanged. Description: OT_ERa_GFPERaERE_0480: Odyssey Thera (OT) 8-hour HeLa Transcription Induction Assay for Estrogen Receptor (AID 2283381; active means hit-call score of the fitted dose curve at least 0.9, where 1 is the maximum; inactive means score below 0.9). In a few lines: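 HeLa cells dosed with compound and imaged by fluorescence microscopy at 8 h; GFP induction from an ERE reporter quantified by high-content image analysis and fitted as gain of signal against DMSO baseline.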
Test [9] deals with Agonist Androgen Response Element (ARE), AR (gene 367) (UniProt P10275). The test is described as follows: OT_AR_ARELUC_AG_1440: Odyssey Thera (OT) 24-hour CHO-K1 Luciferase Assay for Agonist Androgen Response Element (ARE) (AID 2283379). The gist of the method: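 Seed CHO-K1 cells; dose compounds for 24 h; add D-luciferin plus ATP in PBS; read luminescence. Signal increase relative to vehicle defines agonist activity, with at least 3 replicate wells per sample.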

Records with an inconclusive call do not appear. Active and inactive are the calls of the source. How the source made its calls, unless noted: active means hit-call score of the fitted dose curve at least 0.9, where 1 is the maximum; inconclusive means response in the unintended direction; inactive means score below 0.9.

Estrogen receptor beta (Homo sapiens), sequence (Q92731 whole entry, looked up, the tested form may be a part): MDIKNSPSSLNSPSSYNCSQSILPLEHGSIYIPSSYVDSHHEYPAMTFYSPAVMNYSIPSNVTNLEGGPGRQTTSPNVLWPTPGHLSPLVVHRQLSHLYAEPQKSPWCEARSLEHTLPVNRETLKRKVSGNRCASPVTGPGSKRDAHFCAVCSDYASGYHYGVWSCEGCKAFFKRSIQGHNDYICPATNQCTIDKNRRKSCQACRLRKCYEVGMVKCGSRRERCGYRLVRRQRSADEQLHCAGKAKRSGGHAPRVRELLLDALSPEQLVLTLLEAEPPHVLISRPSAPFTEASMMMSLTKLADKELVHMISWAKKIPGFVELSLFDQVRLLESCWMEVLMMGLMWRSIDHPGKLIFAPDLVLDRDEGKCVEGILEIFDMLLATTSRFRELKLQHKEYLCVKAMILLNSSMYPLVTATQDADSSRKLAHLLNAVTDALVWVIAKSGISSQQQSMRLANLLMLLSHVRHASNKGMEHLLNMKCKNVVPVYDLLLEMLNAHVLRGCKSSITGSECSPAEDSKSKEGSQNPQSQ
human Norepinephrine Transporter (NET), SLC6A2 (gene 6530), sequence (P23975 whole entry, looked up): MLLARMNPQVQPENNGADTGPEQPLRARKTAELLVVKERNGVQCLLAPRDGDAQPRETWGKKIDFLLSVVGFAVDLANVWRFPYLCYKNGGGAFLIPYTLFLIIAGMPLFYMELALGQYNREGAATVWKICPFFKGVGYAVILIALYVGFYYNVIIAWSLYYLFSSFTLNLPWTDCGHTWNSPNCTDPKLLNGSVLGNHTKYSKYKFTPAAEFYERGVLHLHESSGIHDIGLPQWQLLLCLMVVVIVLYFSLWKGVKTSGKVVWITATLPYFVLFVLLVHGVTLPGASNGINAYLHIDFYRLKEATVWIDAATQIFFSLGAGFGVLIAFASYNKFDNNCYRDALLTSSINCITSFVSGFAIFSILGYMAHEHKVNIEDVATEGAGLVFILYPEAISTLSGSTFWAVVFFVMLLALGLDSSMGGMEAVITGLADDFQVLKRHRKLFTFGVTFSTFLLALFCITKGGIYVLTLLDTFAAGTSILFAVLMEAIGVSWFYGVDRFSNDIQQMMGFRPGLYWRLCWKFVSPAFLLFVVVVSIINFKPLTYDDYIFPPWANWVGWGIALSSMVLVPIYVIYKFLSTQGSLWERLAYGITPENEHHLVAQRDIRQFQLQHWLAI
Estrogen receptor (Homo sapiens), sequence (P03372 whole entry, looked up): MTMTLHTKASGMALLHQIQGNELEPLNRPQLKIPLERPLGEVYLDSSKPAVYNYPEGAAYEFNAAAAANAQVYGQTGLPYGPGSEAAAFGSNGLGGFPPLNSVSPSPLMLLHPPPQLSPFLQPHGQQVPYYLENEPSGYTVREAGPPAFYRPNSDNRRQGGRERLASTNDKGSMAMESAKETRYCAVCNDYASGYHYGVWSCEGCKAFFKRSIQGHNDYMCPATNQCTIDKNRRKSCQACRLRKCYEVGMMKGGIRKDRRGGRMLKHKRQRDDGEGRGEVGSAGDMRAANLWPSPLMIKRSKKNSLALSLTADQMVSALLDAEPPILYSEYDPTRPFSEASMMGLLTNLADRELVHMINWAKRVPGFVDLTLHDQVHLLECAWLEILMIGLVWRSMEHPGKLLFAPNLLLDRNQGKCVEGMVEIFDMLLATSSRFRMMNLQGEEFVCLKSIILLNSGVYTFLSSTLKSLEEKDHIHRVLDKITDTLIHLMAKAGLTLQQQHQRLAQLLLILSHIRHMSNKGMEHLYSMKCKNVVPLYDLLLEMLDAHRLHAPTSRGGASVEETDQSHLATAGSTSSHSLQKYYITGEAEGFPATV
Agonist Androgen Response Element (ARE), AR (gene 367), sequence (P10275 whole entry, looked up): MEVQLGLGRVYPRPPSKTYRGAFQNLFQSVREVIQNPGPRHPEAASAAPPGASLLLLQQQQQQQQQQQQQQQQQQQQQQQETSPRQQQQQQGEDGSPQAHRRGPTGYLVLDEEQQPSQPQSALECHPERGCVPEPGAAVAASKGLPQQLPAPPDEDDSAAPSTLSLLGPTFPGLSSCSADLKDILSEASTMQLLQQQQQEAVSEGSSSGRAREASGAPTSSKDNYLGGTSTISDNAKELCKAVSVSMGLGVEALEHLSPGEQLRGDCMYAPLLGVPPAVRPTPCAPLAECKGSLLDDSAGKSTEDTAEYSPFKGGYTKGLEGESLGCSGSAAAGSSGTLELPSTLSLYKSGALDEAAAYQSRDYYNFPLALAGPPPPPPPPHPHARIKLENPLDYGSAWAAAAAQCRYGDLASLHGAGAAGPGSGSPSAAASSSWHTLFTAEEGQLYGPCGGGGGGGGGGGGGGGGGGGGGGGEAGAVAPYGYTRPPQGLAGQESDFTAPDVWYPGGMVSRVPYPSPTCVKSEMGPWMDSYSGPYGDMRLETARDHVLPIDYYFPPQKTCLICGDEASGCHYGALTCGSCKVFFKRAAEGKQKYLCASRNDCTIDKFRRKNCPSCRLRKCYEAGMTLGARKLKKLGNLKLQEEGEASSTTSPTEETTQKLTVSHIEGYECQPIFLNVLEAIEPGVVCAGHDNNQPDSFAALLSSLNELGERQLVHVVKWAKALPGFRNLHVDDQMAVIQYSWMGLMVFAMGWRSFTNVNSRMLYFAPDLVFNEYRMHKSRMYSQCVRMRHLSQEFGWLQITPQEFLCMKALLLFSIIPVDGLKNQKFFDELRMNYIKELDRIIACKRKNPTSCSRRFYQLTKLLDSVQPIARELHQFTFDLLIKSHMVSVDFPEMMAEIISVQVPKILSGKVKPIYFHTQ
human Dopamine Transporter (DAT), SLC6A3 (gene 6531), sequence (Q01959 whole entry, looked up): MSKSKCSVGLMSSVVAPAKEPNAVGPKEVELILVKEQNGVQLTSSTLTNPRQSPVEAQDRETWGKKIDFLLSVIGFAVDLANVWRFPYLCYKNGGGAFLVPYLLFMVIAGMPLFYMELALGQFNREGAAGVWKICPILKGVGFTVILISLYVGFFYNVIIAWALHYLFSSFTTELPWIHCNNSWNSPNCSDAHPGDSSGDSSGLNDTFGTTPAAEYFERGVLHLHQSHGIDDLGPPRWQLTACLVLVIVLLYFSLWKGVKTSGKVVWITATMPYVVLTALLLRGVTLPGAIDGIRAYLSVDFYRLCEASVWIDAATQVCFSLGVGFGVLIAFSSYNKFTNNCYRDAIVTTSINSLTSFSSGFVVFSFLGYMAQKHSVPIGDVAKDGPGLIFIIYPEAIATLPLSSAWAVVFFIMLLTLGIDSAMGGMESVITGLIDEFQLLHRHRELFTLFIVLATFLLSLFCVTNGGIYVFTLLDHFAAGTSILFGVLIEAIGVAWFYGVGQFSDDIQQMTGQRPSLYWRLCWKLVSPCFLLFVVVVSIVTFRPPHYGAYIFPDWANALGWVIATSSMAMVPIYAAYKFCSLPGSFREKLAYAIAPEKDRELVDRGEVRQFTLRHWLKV
Peroxisome proliferator-activated receptor gamma (Homo sapiens), sequence (P37231 whole entry, looked up): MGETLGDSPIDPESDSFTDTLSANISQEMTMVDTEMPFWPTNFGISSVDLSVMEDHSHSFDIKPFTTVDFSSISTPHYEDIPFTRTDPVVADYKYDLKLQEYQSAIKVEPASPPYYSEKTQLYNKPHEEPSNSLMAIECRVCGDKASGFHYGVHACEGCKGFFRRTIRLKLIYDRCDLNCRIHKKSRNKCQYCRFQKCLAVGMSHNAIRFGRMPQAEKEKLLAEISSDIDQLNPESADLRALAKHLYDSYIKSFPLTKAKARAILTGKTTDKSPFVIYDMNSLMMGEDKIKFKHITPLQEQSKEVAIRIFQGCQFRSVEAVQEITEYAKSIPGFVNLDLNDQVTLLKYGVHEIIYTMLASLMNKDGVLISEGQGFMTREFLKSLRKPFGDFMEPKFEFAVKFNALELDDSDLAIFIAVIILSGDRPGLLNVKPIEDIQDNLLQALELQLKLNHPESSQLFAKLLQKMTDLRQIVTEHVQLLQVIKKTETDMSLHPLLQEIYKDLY
rat Serotonin Transporter (SERT), Slc6a4 (gene 25553), sequence (P31652 whole entry, looked up): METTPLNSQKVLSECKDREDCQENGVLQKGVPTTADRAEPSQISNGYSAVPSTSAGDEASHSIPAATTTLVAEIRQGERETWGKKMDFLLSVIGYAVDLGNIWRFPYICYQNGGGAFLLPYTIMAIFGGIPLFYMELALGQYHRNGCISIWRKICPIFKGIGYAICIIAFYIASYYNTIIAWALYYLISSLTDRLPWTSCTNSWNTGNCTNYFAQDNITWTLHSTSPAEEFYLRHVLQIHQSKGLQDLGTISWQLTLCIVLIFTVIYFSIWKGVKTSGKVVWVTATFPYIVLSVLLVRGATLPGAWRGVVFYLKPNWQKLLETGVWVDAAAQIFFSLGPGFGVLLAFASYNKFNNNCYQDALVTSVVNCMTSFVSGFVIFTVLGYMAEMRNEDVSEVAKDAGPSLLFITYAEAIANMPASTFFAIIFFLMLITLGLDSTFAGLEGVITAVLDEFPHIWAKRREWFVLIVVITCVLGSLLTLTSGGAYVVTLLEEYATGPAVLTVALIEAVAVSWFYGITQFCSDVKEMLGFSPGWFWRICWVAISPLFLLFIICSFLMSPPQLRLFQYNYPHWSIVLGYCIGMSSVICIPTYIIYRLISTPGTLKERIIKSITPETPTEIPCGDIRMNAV

One may read the AC50 as the midpoint of the concentration-response curve, whichever way the signal moves. Take `O=C(c1ccc(OCCN2CCCCC2)cc1)c1c(-c2ccc(O)cc2)sc2cc(O)ccc12`: the half-maximal activity concentration (AC50) in [1] is 2.14 µM (active); in test [2], 1.76 µM (active); in test [3], 9.25 µM (active); in test [4] it was 0.366 µM (active).

Regarding `CCCCCCCCCCCCS`, the compound was classed as inactive in test [5], in [6] and in test [7].

Consider `C=C(C)C(N)=O`, for which the result in test [4], in [8] and in [7] was inactive.

For the compound `CCOC(=O)C=Cc1ccccc1`, the compound was called inactive in test [2]. Further, the AC50 in test [4] was 25 µM (active).

On to `CC(C)(C)C1CCC(O)CC1` (stereo not given), for which the outcome in [5] and in test [7] was inactive.

In the case of `CCCCC/C=C\C=C\C(=O)OCC`, the AC50 is 12.5 µM (active) in test [6] and 95.6 µM (active) in [8]. The compound was classed as inactive in [7].

For the compound `CC(=O)OC(C)(C)C`, the compound was classed as inactive in [6] and in test [8].

`FC(F)(F)c1ccc(Cl)c(Cl)c1`: the call in test [9], in test [6], in test [8] and in test [7] was inactive.

Consider `CCNC(=S)NCC`, for which, in test [6], the result was inactive.

As to `CC(C)(C)c1cccc(O)c1`, the compound was called inactive in test [9] and in [8].

Regarding `CCCC[N+](C)(CCCC)CCCC`, in [6], the outcome was inactive.

For the compound `CCOCC(C)O` (stereo not given), the call in test [6] and in test [8] was inactive.

Consider `COC(=O)c1cccc(C(=O)OC)c1`, for which the AC50 in [9] is 1.63 µM (active). In addition, the compound was classed as inactive in test [6], in test [8] and in test [7].

For `CC(=O)C1C(=O)C=C(C)OC1=O` (stereo not given), the outcome in test [6] was inactive.

`CC(C)(CO)CO`: the result in [9], in test [6], in [8] and in test [7] was inactive.

With `CCC(C)(C)C1CCC(=O)CC1`, the compound was called inactive in test [9] and in test [8].

For `COC(=O)c1ccc(C(=O)OC)cc1`, the result in test [6] was inactive.

`CC(C)C(=O)c1ccccc1`: the compound was called inactive in test [6], in test [8] and in test [7].

On to `CC(O)CN` (stereo not given), for which the compound was classed as inactive in test [6] and in [8].

For the compound `CCCc1ccc(N)cc1`, in test [6], the outcome was inactive.

Take `CCCCOCCOCCO`: the compound was classed as inactive in test [6].

As for `CCCc1ccc(O)cc1`, the half-maximal activity concentration (AC50) in test [6] was 46.5 µM (active).

Regarding `O=S(=O)(O)c1cc(S(=O)(=O)O)c2c(N=Nc3ccccc3)c(O)ccc2c1`, the outcome in test [6], in test [8] and in test [7] was inactive.

With `CC1COC(=O)O1` (stereo not given), the call in [9], in test [6] and in test [7] was inactive.

Consider `CC(=O)CC(=O)N(C)C`, for which the outcome in [6] and in test [8] was inactive.

Consider `CC(C)N(c1ccccc1)C(C)C`, for which the outcome in test [6] was inactive.

With `CC(CCO)CC(C)(C)C` (stereo not given), the compound was classed as inactive in test [9] and in [8]. In addition, the AC50 in test [6] is 39 µM (active).

`COC(=O)C(C)Oc1ccc(Oc2ncc(C(F)(F)F)cc2Cl)cc1` (stereo not given): the call in [6] and in test [8] was inactive.

For `O=C(OCc1ccccc1)c1ccccc1O`, the half-maximal activity concentration (AC50) in test [6] is 49.7 µM (active). Further, the compound was classed as inactive in test [8] and in [7].

As to `c1ccc(OCCOc2ccccc2)cc1`, the compound was classed as inactive in test [6], in test [8] and in test [7].

As for `C=CC(C)CCCC(C)(C)O` (stereo not given), the compound was called inactive in test [6] and in test [8].

On to `c1ccc2scnc2c1`, for which the result in [6] and in test [8] was inactive.

`CC(=O)c1ccc(O)cc1`: in [6], the compound was classed as inactive.

Take `CCCCCCCC(=O)N(C)C`: the outcome in test [6] and in [8] was inactive.

Turning to `CCCC(O)C(CC)CO` (stereo not given), the compound was classed as inactive in [6] and in test [8].

Take `[Na+]`: the compound was classed as inactive in test [6] and in test [8].

As to `CCCCCCCCCO`, the compound was called inactive in [6].

As for `CC(=O)c1ccc2ccccc2c1`, the outcome in [6] and in test [8] was inactive.

In the case of `CCc1cccc(O)c1`, the call in test [6] and in test [8] was inactive.

`CCCCCCCCCCOC(=O)c1ccccc1C(=O)OCCCCCCCC`: the compound was called inactive in test [9], in [6], in test [8] and in [7].

Turning to `CC(=O)OC/C=C(C)/C=C/C=C(C)/C=C/C1=C(C)CCCC1(C)C`, the compound was classed as inactive in test [6].

On to `Cc1cccc(O)c1`, for which the compound was classed as inactive in [6].

For the compound `CCC(C)(C)C1CCC(OC)CC1` (stereo not given), the call in test [6] and in test [7] was inactive.

On to `CC(=O)N(C)C`, for which the compound was called inactive in test [7].

Turning to `CN(C)C`, the compound was called inactive in test [6] and in test [7].

For `OC[C@@H](O)[C@H](O)[C@@H](O)[C@@H](O)CO`, the outcome in [8] was inactive.

With `CCCCCC(=O)O[C@]1(C(C)=O)CC[C@H]2[C@@H]3CCC4=CC(=O)CC[C@]4(C)[C@H]3CC[C@@]21C`, the concentration at half-maximal activity (AC50) in [6] is 12.6 µM (active). For the same compound, the compound was classed as inactive in test [8] and in test [7].

On to `OCC=Cc1ccccc1`, for which the outcome in [6] and in test [7] was inactive.

With `COc1ccc(OC)cc1`, in test [7], the compound was called inactive.

Turning to `O=C(O)C1=NN(c2ccc(S(=O)(=O)O)cc2)C(=O)C1`, in [8], the compound was classed as inactive.

As for `c1coc(CNc2ncnc3nc[nH]c23)c1`, in [7], the compound was classed as inactive.

For `CCC(C)C1CCCCC1=O` (stereo not given), the outcome in test [6], in test [8] and in test [7] was inactive.

With `CCCCN(CCCC)CCCCCCN(CCCC)CCCC`, the compound was classed as inactive in test [6], in test [8] and in test [7].

Turning to `COc1ccccc1O`, the call in [6] and in test [7] was inactive.

On to `CCC(C)(CCCC(C)C)OC(C)=O` (stereo not given), for which the outcome in [6], in test [8] and in test [7] was inactive.

As for `CCCC1CCC(=O)CC1`, the result in [6] and in test [7] was inactive.

`CCCCCC1C(=O)CCC1CC(=O)OC` (stereo not given): the outcome in test [7] was inactive.

As for `CC(=O)OC(C)(C)C1CC=C(C)CC1` (stereo not given), the result in [8] and in test [7] was inactive.

Regarding `CC12CCC(C1)C(C)(C)C2O` (stereo not given), the compound was called inactive in [6], in [8] and in [7].

For `CC1=CCC(C(C)C)=CC1`, the compound was classed as inactive in test [8] and in [7].

Regarding `Cc1cccc(C)c1`, the compound was classed as inactive in test [8] and in test [7].

As to `CN(C)C(=O)Nc1ccccc1`, the compound was classed as inactive in [6], in test [8] and in test [7].

For the compound `CCCCCCCCOC(=O)c1ccc(O)cc1`, the figures for the concentration at half-maximal activity (AC50) in [6], in [8] and in test [7] were 5.35 µM (active), 3.7 µM (active) and 3.43 µM (active), respectively.

Turning to `C1=COCCC1`, the compound was classed as inactive in test [8] and in [7].

For `O=Cc1ccccc1O`, in [7], the compound was called inactive.

Take `NC(N)=S`: the outcome in test [7] was inactive.

In the case of `CCC(=O)OC(C)(C)C1CC=C(C)CC1` (stereo not given), the call in [6] and in test [7] was inactive.

For the compound `CCCO`, the compound was classed as inactive in test [6] and in [7].

Turning to `CCCCCCC(C)O` (stereo not given), the compound was classed as inactive in test [6], in [8] and in [7].

Consider `NCCN1CCNCC1`, for which the compound was called inactive in test [6], in test [8] and in test [7].

`CCCCCCCCCOS(=O)(=O)O`: the result in test [7] was inactive.

Turning to `C=CCCCCCCCCC(=O)OCC`, the outcome in test [6] and in test [7] was inactive.

`CC(=O)C1=C(C)[C@@H]2C[C@@]3(C1)[C@H](C)CC[C@H]3C2(C)C`: in test [6], the AC50 is 12.7 µM (active). Further, the outcome in test [8] and in test [7] was inactive.

Regarding `CCCCCCCCCCCCOCCOS(=O)(=O)O`, the AC50 in test [8] was 10 µM (active); in [7], 11 µM (active).

For the compound `CCCCCCCCOC(C)=O`, the call in test [8] and in [7] was inactive.

With `CCCCC(CC)COCCO` (stereo not given), the call in test [6], in [8] and in test [7] was inactive.

Regarding `CCC(C)COC(=O)CC(C)C` (stereo not given), the compound was called inactive in [6] and in [7].

Regarding `c1ccc(Cc2ccccc2)cc1`, the outcome in test [6] was inactive. Also, the AC50 in test [7] was 7.03 µM (active).

In the case of `CCCCOCCOCCOCCO`, the compound was classed as inactive in test [6], in test [8] and in test [7].

With `COc1ccc2[nH]cc(CCNC(C)=O)c2c1`, the compound was called inactive in test [6] and in test [7].

(Values after PubChem BioAssay (EPA / NIEHS).)
